Compound activity from PubChem.
A selection follows.
aSyn UTR act – Activators working through SNCA 5'UTR binding (MLPCN). alpha-synuclein 5'UTR reporter, activators screen. activity score, % (tested at 7.5 µM), hits read low. hit rate 7.1% among 300,000; in the data active = activity score below about -60%
* hit, by the source's call.

SMILES	aSyn UTR act
O=C(c1cc(-c2ccc(Cl)cc2Cl)on1)N1CCOCC1	79.8
COc1ccc(NC(=O)C#Cc2ccccc2)cc1	-385.3*
O=C(CC1Nc2ccccc2NC1=O)Nc1ccc2c(c1)OCO2 (stereo not drawn)	-108.4*
COc1cc(NC(=O)c2cc3sccc3n2C)cc(OC)c1	-232.3*
C=C(C)C1CC=C(C)/C(=N/Nc2ccccc2[N+](=O)[O-])C1 (stereo not drawn)	-143.6*
Clc1ccc(Sc2cnc3ccccc3n2)cc1	-75.2*
O=C(Oc1ccc(-c2cnc3ccccc3n2)cc1)c1ccco1	-80.8*
COc1cccc(N2CCN(c3ncnc4c3[nH]c3ccccc34)CC2C)c1 (stereo not drawn)	-73.5*
CN1C(=O)NC(c2ccc(O)cc2)C(C(=O)c2cccs2)C1(O)C(F)(F)F (stereo not drawn)	-100.2*
Cc1ccc(-c2csc(N/N=C/c3ccco3)n2)cc1	-232.3*
COc1ccc(C2C(C(=O)Nc3cccc(C)n3)CCC(=O)N2c2ccc(OC)cc2)cc1 (stereo not drawn)	73.1
COc1cccc(-c2csc(NC(=O)C3CC3)n2)c1	-161.4*
NC(=O)CSc1nc(-c2ccccc2Cl)ns1	-121.2*
Cc1ccc(CNC(=O)c2ccc3c(=O)c(O)c(-c4ccc(C)cc4)[nH]c3c2)cc1	93.7
CCOc1ccc(-n2c(SCC(=O)Nc3nccs3)nc3c(c2=O)SCC3)cc1	57.3
Cc1nc2ccccn2c1C(=O)N/N=C/c1ccc([N+](=O)[O-])o1	-81.4*
CC(C)Oc1ccc(C(=O)NC(=S)N2CCOCC2)cc1	-78.8*
C=CCn1c(SCc2c(C)noc2C)nc2sc3c(c2c1=O)CCCCC3	64.7
CCC(C)(C)c1nnc(NC(=O)c2cccc([N+](=O)[O-])c2)s1	-146.7*
O=C(CSC1=NCCS1)N1CCc2ccccc21	-197.6*
O=C(CSc1nc2ccccc2o1)Nc1ccc(N2CCOCC2)cc1	-147.0*
COC(=O)C1C(=O)c2c([nH]c(C(=O)OC3CCCCCC3)c2C)CC1C (stereo not drawn)	-115.3*
CCOc1ccccc1C(=O)Nc1c[nH]c(=O)[nH]c1=O	61.6
c1ccc2oc(C3=NNC(=NC4CC4)SC3)cc2c1	-134.8*
COc1ccc(-c2cc(C(=O)Nc3cccnc3)no2)cc1OC	-187.2*
SMILES	aSyn UTR act
CC(C)OC(=O)CC12CN(C)CC(CC(=O)OC(C)C)(CN(C)C1)C2=O	-98.3*
O=C(CSCc1cccc(Br)c1)N1CCOCC1	-67.1*
CC1CCCCN1C(=O)CSc1ccc(-c2ccc(F)cc2)nn1 (stereo not drawn)	-76.4*
COc1ccc(OCc2cc(C(=O)N3CCCN(C(C)=O)CC3)no2)c(Cl)c1	-74.6*
Cc1ccc(/C=N/N=C/c2ccc(C)s2)s1	-199.3*
Nc1c(N=Nc2ccccc2F)c(=O)[nH]n1-c1ccccc1	-125.3*
CCN(CC)c1ccc(/C=N/NC(=O)c2ccoc2C)cc1	-95.4*
O=C(COC(=O)CCN1C(=O)/C(=C\C=C\c2ccccc2)SC1=S)Nc1cc(F)ccc1F	64.2
Nc1ccccc1C(=O)N=Nc1[nH]c(N)c2ccccc12	-100.8*
CC(C)C(=O)NC(c1ccco1)c1ccc2cccnc2c1O (stereo not drawn)	63.1
Cc1[nH]c2ccccc2c1CN1CCc2ccccc2C1	-61.8*
Clc1cccc(/C=N/Nc2ncnc3ccccc23)c1	-197.9*
Cc1ccc(C)c(NC(=S)c2ccc3ccccc3n2)c1	-288.3*
N#Cc1nc(-c2cccc3ccccc23)oc1NCCN1CCCCC1	-63.3*
CN(C)c1ccc(Nc2nc(N)c3ccccc3n2)cc1	109.1
CN(c1ccccc1)S(=O)(=O)c1cc(C(=O)OCC(N)=O)ccc1Cl	-85.1*
Cc1ccc(NC(=O)C2COc3ccccc3O2)cc1 (stereo not drawn)	-153.6*
Cc1cc(C(=O)CN2C(=O)NC3(CCCCC3)C2=O)c(C)n1C	-68.6*
COc1ccc(-c2cc(C(=O)N3CCOCC3)no2)cc1	72.6
CC(=C/c1ccccc1)/C=C1/SC(N2CCOCC2)=NC1=O	-101.8*
CSCC(=O)N1CCc2ccc(NC(=O)c3ccccc3Cl)cc2C1	-117.4*
CC12CCC(C(=O)Nc3nc4ccc(Br)cc4s3)(OC1=O)C2(C)C (stereo not drawn)	-92.0*
C/C(=N/N=C/c1ccc(N(C)C)cc1)c1ccccc1	-159.6*
CCOC(=O)Nc1nc(-c2ccc(F)cc2F)cs1	-147.9*
Cc1ccc(-n2nnc(-c3cc4ccccc4nc3Cl)n2)cc1	-148.2*
SMILES	aSyn UTR act
CN(C)Cc1c(C(=O)Nc2ccccc2)[nH]c2ccccc12	-76.2*
O=C(NC(=S)Nc1ccccn1)c1ccccc1	-133.4*
CC(C)c1ccc(Nc2ncccc2C(=O)O)cc1	-100.7*
CCOC(=O)c1c(C)[nH]c(C2=NNC(=Nc3ccccc3OC)SC2)c1C	-89.6*
Cc1nnc(NC(=O)c2cccc(Br)c2)s1	-95.9*
Nc1cc(C2CCCC2)nn1-c1ccccc1	-128.0*
Clc1ccccc1OCc1nc(-c2ccc(Br)o2)no1	-83.4*
CCOc1ccc(NC(=O)c2ccc(Br)o2)c([N+](=O)[O-])c1	-128.7*
Cc1ccc(C(=O)Nc2ccc3c(c2)OCO3)cc1NC(=O)c1ccco1	-70.8*
